This note sets out measurements from PubChem BioAssay (EPA / NIEHS).

Where “and” joins values, the source holds several entries; their conditions need not be identical. Identical values can stand only once. Records with an inconclusive call do not appear. Calls of active or inactive are those of the source. Rule for the calls: active = hit-call score of the fitted dose curve at least 0.9, where 1 is the maximum; inconclusive = response in the unintended direction; inactive = score below 0.9.

Experiment [1] concerns the target rat Opioid Receptor, Non-selective Sodium (Na+) Binding, Oprm1 (gene 25601) (UniProt P33535). The experiment is described as follows: NVS_GPCR_rOpiate_NonSelectiveNa: NovaScreen (NVS) G Protein-Coupled Receptor Assay for rat Opioid Receptor, Non-selective Sodium (Na+) Binding (AID 2283311). The procedure, abridged: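 Rat forebrain membranes, radioligand displacement with filter scintillation counting, 1.5 h incubation. Screened in duplicate at 25 µM; hits then run in concentration-response up to 50 µM; loss of binding fitted versus DMSO.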

In experiment [2] the target is rat Neonicotinoid receptor (NNR), Chrna7 (gene 25302) (UniProt Q05941). Briefly: NVS_LGIC_rNNR_BungSens: NovaScreen (NVS) Ligand-Gated Ion Channel Assay for rat Neonicotinoid receptor (NNR) (AID 2283315). The procedure, abridged:
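Radioligand displacement binding on rat cortical membranes, 2.5 h incubation, filtration and scintillation counting. Loss of specific binding fitted relative to DMSO.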

The target of experiment [3] is bovine Gamma-Aminobutyric Acid Type A Receptor BDZ, alpha 1 site (GABARa1), GABRA1 (gene 780973) (UniProt P08219). Briefly: NVS_LGIC_bGABARa1: NovaScreen (NVS) Ligand-Gated Ion Channel Assay for bovine Gamma-Aminobutyric Acid Type A Receptor BDZ, alpha 1 site (GABARa1) (AID 2283321). An outline of the steps: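 Radioligand competition binding on bovine cortical membranes, 0.75 h, filter-based scintillation counting. Primary single concentration 25 uM in duplicate; actives rerun in concentration-response to 50 uM max. Loss of signal fitted versus DMSO.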
bovine Gamma-Aminobutyric Acid Type A Receptor BDZ, alpha 1 site (GABARa1), GABRA1 (gene 780973), sequence (P08219 whole entry, looked up): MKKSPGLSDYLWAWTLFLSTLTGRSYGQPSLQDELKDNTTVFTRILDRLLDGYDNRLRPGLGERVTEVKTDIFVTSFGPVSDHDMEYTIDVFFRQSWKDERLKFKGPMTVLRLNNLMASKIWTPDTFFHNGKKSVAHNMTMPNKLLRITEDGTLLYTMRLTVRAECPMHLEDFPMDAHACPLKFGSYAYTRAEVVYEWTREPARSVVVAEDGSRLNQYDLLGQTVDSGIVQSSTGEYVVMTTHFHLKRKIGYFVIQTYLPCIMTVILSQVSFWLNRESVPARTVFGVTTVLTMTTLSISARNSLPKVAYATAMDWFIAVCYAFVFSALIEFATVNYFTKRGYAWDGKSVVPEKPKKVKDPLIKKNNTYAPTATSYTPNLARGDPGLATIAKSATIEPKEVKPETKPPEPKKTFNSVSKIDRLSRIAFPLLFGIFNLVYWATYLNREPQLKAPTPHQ

Experiment [4] addresses bovine Gamma-Aminobutyric Acid Type A Receptor BDZ, alpha 5 site (GABARa5), GABRA5 (gene 523515) (UniProt Q08E50). The experiment is described as follows: NVS_LGIC_bGABARa5: NovaScreen (NVS) Ligand-Gated Ion Channel Assay for bovine Gamma-Aminobutyric Acid Type A Receptor BDZ, alpha 5 site (GABARa5) (AID 2283323). The procedure, abridged:
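Radioligand competitive displacement binding on bovine hippocampal membranes, read 1 hr after dosing by filter-based scintillation counting. Primary screen at 25 uM in duplicate; actives (e.g. ≥30% inhibition) then run in concentration-response up to 50 uM.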

The target in experiment [5] is rat Thyrotropin Releasing Hormone Receptor (TRH), Trhr (gene 25570) (UniProt Q01717). Briefly: NVS_GPCR_rTRH: NovaScreen (NVS) G Protein-Coupled Receptor Assay for rat Thyrotropin Releasing Hormone Receptor (TRH) (AID 2283329).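 Note: hit means lower bound tracer signal versus DMSO baseline.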 The procedure, abridged: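 Test compounds are screened at 25 uM in duplicate against radioligand binding in rat forebrain membranes, with active pairs followed up over a concentration range. Detection uses filter-based radiodetection after a 4 h exposure.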
rat Thyrotropin Releasing Hormone Receptor (TRH), Trhr (gene 25570), sequence (Q01717 whole entry, looked up): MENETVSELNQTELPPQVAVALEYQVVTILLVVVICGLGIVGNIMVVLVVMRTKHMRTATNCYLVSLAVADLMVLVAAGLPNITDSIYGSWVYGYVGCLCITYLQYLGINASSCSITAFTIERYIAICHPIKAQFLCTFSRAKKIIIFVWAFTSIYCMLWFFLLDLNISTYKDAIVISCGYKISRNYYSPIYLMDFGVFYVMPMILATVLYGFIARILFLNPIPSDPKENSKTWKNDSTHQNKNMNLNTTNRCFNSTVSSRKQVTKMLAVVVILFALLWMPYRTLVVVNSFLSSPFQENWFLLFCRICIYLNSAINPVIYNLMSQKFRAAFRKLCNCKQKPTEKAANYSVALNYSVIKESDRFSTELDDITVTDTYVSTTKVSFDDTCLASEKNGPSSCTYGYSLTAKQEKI

The target in experiment [6] is human Constitutive Androstane Receptor (CAR), NR1I3 (gene 9970) (UniProt Q14994). The experiment is described as follows: NVS_NR_hCAR_Agonist: NovaScreen (NVS) Nuclear Receptor Binding Assay for human Constitutive Androstane Receptor Agonism (CAR) (AID 2283328). The procedure, abridged: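 Cell-free TR-FRET binding readout with extracted human CAR protein, read 1 h after dosing. Gain of signal fitted against DMSO baseline. Single-concentration duplicates at 25 uM, then concentration-response up to 50 uM for actives.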

Experiment [7] deals with Sodium channel protein type 1 subunit alpha (Rattus norvegicus) (UniProt P04774). The experiment is described as follows: NVS_IC_rNaCh_site2: NovaScreen (NVS) Ion Channel Assay for rat Sodium Channel, Site 2 (NaCh) (AID 2283322).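 Note: hit means loss of radioligand binding signal relative to DMSO so AC50 marks displacement.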 The procedure, abridged:
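Membranes: rat forebrain. Format: competitive radioligand displacement, filter separation, scintillation readout, 1 h exposure. Primary screen in duplicate at 25 uM; actives retested in concentration series.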

The target of experiment [8] is human Peripheral-type Benzodiazepine Receptor (PBR), TSPO (gene 706) (UniProt P30536). Briefly: NVS_MP_hPBR: NovaScreen (NVS) Membrane Protein Assay for human Peripheral-type Benzodiazepine Receptor (PBR) (AID 2283331).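 Note: hits reduce radioligand binding relative to DMSO baseline.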 The procedure, abridged: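 Radioligand displacement on human colonic cell membranes, 1 h incubation; bound radioactivity by filtration and scintillation counting. Primary screen in duplicate at 25 uM single concentration, actives followed up in concentration series; loss of binding versus DMSO.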
human Peripheral-type Benzodiazepine Receptor (PBR), TSPO (gene 706), sequence (P30536 whole entry, looked up): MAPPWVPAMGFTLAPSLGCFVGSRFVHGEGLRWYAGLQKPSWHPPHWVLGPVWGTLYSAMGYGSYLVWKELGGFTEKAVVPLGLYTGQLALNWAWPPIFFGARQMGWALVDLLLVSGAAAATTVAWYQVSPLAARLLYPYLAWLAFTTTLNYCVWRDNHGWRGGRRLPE

Experiment [9] concerns the target rat Corticotropin Releasing Factor Receptor (CRF), Crhr1 (gene 58959) (UniProt P35353). Briefly: NVS_GPCR_rCRF: NovaScreen (NVS) G Protein-Coupled Receptor Assay for rat Corticotropin Releasing Factor Receptor (CRF) (AID 2283300). An outline of the steps: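 Rat cortical membranes used as receptor source in a radioligand competitive displacement binding assay; scintillation read 2 h after dosing. Primary screen run in duplicate at 25 uM; loss of signal versus DMSO baseline indicates binding.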

For experiment [10], the target named is rat Gamma-Aminobutyric Acid Type B Receptor (GABBR), Gabbr1 (gene 81657) (UniProt Q9Z0U4). Briefly: NVS_GPCR_rGABBR: NovaScreen (NVS) G Protein-Coupled Receptor Assay for rat Gamma-Aminobutyric Acid Type B Receptor (GABBR) (AID 2283301). The procedure, abridged: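 Radioligand displacement on rat cortical membranes, 1 h, filter-based scintillation counting. Primary screen at 25 uM in duplicate; compounds passing threshold re-tested in concentration-response up to 50 uM; loss of binding fitted against DMSO.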
rat Gamma-Aminobutyric Acid Type B Receptor (GABBR), Gabbr1 (gene 81657), sequence (Q9Z0U4 whole entry, looked up): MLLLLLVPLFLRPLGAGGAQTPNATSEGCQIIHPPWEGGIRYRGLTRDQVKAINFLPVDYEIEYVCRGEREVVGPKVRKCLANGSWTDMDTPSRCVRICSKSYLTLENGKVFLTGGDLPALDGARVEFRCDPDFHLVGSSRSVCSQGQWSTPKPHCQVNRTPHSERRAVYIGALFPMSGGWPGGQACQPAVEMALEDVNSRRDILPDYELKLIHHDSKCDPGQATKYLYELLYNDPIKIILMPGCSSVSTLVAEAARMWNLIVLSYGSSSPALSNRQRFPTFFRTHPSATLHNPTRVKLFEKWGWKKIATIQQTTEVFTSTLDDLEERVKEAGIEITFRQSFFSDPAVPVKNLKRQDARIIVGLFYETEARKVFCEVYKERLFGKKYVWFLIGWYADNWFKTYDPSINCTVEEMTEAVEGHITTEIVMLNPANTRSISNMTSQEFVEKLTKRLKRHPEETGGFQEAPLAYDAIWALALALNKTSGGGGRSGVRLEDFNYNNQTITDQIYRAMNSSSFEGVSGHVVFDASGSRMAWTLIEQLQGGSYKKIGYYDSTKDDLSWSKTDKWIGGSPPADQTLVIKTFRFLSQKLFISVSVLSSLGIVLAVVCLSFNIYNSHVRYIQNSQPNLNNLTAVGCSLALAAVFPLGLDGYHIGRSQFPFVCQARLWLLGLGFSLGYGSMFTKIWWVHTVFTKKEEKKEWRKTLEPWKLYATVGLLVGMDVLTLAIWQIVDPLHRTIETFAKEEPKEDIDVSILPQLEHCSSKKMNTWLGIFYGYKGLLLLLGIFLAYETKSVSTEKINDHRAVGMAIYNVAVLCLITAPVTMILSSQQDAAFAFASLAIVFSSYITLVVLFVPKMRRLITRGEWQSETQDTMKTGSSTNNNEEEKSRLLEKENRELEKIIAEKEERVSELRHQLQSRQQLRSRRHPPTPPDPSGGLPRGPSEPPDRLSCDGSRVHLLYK

The target in experiment [11] is rat Glutamate, NMDA Agonist Site (GluNMDA), Grin1 (gene 24408) (UniProt P35439). The experiment is described as follows: NVS_LGIC_rGluNMDA_Agonist: NovaScreen (NVS) Ligand-Gated Ion Channel Assay for rat Glutamate, NMDA Agonist Site (GluNMDA) (AID 2283327). An outline of the steps:
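Rat forebrain membranes, radioligand binding in the agonist-site protocol; 1 h after dosing; filter-based scintillation counting. Single-concentration duplicate screen at 25 uM, then concentration-response up to 50 uM for actives; gain-of-signal vs DMSO.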

For experiment [12], the target named is human Androgen Receptor (AR), AR (gene 367) (UniProt P10275). The experiment is described as follows: NVS_NR_hAR: NovaScreen (NVS) Nuclear Receptor Binding Assay for human Androgen Receptor (AR) (AID 2283332). An outline of the steps:
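LnCAP cell-free extract; radioligand displacement read by scintillation counting after 20 h. Primary screen single concentration 25 uM in duplicate, actives then run as concentration series; loss-of-signal fitted relative to DMSO baseline.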

For experiment [13], the target named is rat Adrenergic Receptor, Alpha 2 (Adra2), Non-selective Binding, Adra2a (gene 25083) (UniProt P22909). Briefly: NVS_GPCR_rAdra2_NonSelective: NovaScreen (NVS) G Protein-Coupled Receptor Assay for rat Adrenergic Receptor, Alpha 2 (Adra2), Non-selective Binding (AID 2283299). An outline of the steps: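 Rat cortical membranes, radioligand competitive displacement read by filter-based scintillation counting 1.25 hours after dosing. Primary screen in duplicate at 25 uM; actives followed up in concentration series.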
rat Adrenergic Receptor, Alpha 2 (Adra2), Non-selective Binding, Adra2a (gene 25083), sequence (P22909 whole entry, looked up): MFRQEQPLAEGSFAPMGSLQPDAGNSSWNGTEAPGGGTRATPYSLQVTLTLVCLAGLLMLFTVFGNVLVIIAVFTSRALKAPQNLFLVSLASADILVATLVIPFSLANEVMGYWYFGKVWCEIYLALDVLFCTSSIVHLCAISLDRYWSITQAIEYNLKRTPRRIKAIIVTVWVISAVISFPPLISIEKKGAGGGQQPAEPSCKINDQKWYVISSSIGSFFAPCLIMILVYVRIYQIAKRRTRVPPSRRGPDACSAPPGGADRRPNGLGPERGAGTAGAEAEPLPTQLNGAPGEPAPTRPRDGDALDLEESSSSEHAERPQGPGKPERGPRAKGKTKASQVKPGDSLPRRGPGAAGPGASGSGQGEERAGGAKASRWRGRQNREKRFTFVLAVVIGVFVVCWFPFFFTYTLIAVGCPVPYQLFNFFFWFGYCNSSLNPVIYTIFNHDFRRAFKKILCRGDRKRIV

Experiment [14] relates to NCBI gene 24521. Briefly: NVS_IC_rKATPCh: NovaScreen (NVS) Ion Channel Assay for rat Potassium Channel, ATP-Sensitive (KATPCh) (AID 2283319). The procedure, abridged:
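Rat cortical membranes; radioligand binding at ATP-sensitive K channel site, filter-based scintillation counting 2 h after dosing. Single-point duplicate screen at 25 uM, hits rerun in concentration-response up to 50 uM; loss of signal versus DMSO.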

For experiment [15], the target named is Adra2b (gene 24174) (UniProt P19328). Briefly: NVS_GPCR_rmAdra2B: NovaScreen (NVS) G Protein-Coupled Receptor Assay for hybird cells Adrenergic, Alpha 2B Receptor (Adra2B) (AID 2283306). An outline of the steps:
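Radioligand filter-binding assay on membrane proteins from neuroglioma/blastoma hybrid cells (rodent), 1 h after dosing; scintillation counting, loss of signal vs DMSO. Primary screen in duplicate at 25 uM, actives then run in concentration series.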

The target of experiment [16] is rat Gamma-Aminobutyric Acid Type A Receptor, Non-Selective (GABAR-NonSelective), Gabra1 (gene 29705) (UniProt P62813). Briefly: NVS_LGIC_rGABAR_NonSelective: NovaScreen (NVS) Ligand-Gated Ion Channel Assay for rat Gamma-Aminobutyric Acid Type A Receptor, Non-Selective (GABAR-NonSelective) (AID 2283326). The procedure, abridged:
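Radioligand displacement on rat whole-brain extract, 1 h, filter scintillation readout; signal loss fitted versus DMSO. Primary screen in duplicate at 25 uM; hits (e.g. ≥30% inhibition) retested in concentration-response up to 50 uM.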

human Androgen Receptor (AR), AR (gene 367), sequence (P10275 whole entry, looked up): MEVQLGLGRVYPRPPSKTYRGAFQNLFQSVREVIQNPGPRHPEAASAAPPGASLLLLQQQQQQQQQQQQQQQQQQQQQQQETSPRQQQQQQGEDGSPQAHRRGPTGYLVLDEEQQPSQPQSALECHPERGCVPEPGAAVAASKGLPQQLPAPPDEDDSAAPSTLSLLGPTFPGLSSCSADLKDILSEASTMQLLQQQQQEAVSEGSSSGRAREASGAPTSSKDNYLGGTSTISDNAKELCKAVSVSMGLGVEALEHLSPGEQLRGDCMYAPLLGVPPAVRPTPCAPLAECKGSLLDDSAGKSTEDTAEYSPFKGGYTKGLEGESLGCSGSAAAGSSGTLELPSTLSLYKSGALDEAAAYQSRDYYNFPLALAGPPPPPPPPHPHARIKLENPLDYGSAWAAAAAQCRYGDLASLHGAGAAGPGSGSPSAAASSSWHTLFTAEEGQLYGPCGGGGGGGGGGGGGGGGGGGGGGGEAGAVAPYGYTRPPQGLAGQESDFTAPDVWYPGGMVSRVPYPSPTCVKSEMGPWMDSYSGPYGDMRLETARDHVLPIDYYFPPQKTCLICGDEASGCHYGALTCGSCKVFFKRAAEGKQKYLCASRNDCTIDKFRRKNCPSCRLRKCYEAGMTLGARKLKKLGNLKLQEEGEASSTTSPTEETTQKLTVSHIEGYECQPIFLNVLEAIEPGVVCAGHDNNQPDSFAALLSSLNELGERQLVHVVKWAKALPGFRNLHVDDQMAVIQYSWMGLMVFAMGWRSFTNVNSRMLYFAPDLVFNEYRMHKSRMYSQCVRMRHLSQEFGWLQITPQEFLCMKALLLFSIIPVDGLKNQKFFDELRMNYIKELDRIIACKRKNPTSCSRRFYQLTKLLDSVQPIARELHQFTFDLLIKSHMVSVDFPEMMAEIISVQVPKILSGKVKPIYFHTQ
rat Neonicotinoid receptor (NNR), Chrna7 (gene 25302), sequence (Q05941 whole entry, looked up): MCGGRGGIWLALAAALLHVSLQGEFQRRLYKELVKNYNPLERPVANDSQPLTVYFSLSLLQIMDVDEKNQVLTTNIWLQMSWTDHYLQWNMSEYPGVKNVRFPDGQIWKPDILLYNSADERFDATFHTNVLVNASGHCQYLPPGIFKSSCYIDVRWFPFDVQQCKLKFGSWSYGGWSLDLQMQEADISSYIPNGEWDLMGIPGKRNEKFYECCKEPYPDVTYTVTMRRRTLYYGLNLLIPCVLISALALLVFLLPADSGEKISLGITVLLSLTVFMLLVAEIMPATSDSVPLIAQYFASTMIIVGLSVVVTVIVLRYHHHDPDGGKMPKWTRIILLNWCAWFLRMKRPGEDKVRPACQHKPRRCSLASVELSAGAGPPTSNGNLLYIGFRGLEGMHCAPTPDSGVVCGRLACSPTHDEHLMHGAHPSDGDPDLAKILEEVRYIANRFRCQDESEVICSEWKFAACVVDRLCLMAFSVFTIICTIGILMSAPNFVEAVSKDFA
Adra2b (gene 24174), sequence (P19328 whole entry, looked up): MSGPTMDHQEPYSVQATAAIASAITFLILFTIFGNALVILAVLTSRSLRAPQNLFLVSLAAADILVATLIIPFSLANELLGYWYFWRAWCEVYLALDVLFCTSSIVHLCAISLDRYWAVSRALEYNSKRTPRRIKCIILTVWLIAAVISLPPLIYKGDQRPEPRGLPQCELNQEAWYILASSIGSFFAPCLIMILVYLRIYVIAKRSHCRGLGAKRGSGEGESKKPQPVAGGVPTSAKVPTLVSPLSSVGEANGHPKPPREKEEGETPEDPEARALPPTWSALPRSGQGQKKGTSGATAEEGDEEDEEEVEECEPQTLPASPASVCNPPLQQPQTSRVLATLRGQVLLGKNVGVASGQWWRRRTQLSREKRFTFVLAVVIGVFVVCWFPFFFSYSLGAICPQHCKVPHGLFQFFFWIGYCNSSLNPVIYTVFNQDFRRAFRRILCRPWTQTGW
bovine Gamma-Aminobutyric Acid Type A Receptor BDZ, alpha 5 site (GABARa5), GABRA5 (gene 523515), sequence (Q08E50 whole entry, looked up): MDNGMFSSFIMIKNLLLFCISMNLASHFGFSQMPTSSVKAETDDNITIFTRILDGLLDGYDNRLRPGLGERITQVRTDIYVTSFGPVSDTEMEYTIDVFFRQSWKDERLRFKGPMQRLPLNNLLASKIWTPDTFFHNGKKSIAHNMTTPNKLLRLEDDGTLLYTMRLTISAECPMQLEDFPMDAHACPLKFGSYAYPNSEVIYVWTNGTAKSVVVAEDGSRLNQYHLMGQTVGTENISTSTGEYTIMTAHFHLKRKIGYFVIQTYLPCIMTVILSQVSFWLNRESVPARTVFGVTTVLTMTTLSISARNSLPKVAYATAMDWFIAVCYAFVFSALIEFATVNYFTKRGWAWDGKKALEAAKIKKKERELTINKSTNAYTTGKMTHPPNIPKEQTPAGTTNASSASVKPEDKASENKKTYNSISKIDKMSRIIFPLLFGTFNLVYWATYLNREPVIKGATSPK

Take `Nc1cc2c3c(c1)C(c1ccccc1)=N[C@@H](NC(=O)c1cccnc1)C(=O)N3CC2`: the result in experiment [1], in experiment [2], in experiment [3] and in experiment [4] was inactive. Regarding `O=C(CBr)OCc1ccccc1`, the call in experiment [5] was inactive. In the case of `c1ccc2c(c1)Nc1ccccc1S2`, in experiment [6], the result was inactive. Consider `CCOP(=S)(OCC)SCS(=O)(=O)CC`, for which the call in experiment [7] was inactive. Moreover, the AC50 in experiment [8] was 25 µM (active). For the compound `CC(Cc1ccc(OCC(=O)O)cc1)NCC(O)c1csc(C(F)(F)F)n1` (stereo not drawn), the compound was called inactive in experiment [9], in [10] and in experiment [11]. With `CCOP(=S)(OCC)SCn1nnc2ccccc2c1=O`, the AC50 in experiment [8] was 11.2 µM (active). As for `O=P(OCC(Br)CBr)(OCC(Br)CBr)OCC(Br)CBr` (stereo not drawn), the AC50 in experiment [8] was 1.25 µM (active) and 139 nM (active); in experiment [12], 6.63 µM (active). Turning to `CCCCC(CC)COP(=O)(Oc1ccccc1)Oc1ccccc1` (stereo not drawn), the result in experiment [13] and in experiment [5] was inactive. Further, the AC50 in experiment [8] was 10.9 µM (active). Take `Cc1cc(C)c(C(=O)P(=O)(c2ccccc2)c2ccccc2)c(C)c1`: the result in [2] and in experiment [7] was inactive. Besides, in experiment [8], the AC50 was 3.55 µM (active). With `CCOP(=S)(NC(C)C)Oc1ccccc1C(=O)OC(C)C` (stereo not drawn), the AC50 in [8] is 9.3 µM (active). Regarding `COC(N)=O`, the outcome in experiment [5] was inactive. On to `Oc1ccc(I)cc1`, for which the AC50 in [7] is 7.01 µM (active). The call in experiment [8] was inactive. On to `OCC1CO1` (stereo not drawn), for which the compound was classed as inactive in experiment [14]. Turning to `N#Cc1ccc(O)cc1`, the AC50 in [7] was 41.3 µM (active). As to `O=P(Oc1ccccc1)(Oc1ccccc1)Oc1ccccc1`, the result in [15] was inactive. For the same compound, in experiment [8], the AC50 was 2.61 µM (active). On to `FC(F)(F)c1ccc(Cl)cc1`, for which, in experiment [5], the compound was called inactive. With `CCCCCCCc1ccc(O)cc1`, the outcome in experiment [5] and in experiment [12] was inactive. With `c1ccc(OP(Oc2ccccc2)Oc2ccccc2)cc1`, the AC50 in [8] was 17.6 µM (active). Turning to `CCOS(=O)(=O)OCC`, in experiment [16], the outcome was inactive.
